The results in this text go back to the OligoGym collection.
Note: reference of the scale not given here.

In one assay the target is KLF9. In words: pooled miR-30 sensor sort-seq; sequence = guide strand. The conditions noted are these: shRNA.
TTAAACACCTGCAATAGTCTTT yielded a sensor-assay potency score (higher = more potent) of 0.257. TTAATCTCAAAAGTTAACGTGA had a sensor-assay potency score (higher = more potent) of 0.201.

Regarding TTCTTTCTTTTTAAACACCTGC, the sensor-assay potency score (higher = more potent) is -0.453. Sequence TTCAGGTCCAACAAGCTCTTGG returned a sensor-assay potency score (higher = more potent) of -0.253.

Take TTAAACAGTTGTAAAGATCAGT: the sensor-assay potency score (higher = more potent) was -0.0225.

Sequence TTTCTCGTGAGAAAACACTTTC showed a sensor-assay potency score (higher = more potent) of -0.637. TTACAAGTTAGCAAGTTGCTAG had a sensor-assay potency score (higher = more potent) of -0.0943. Regarding TTCACCTGTATGCACTCTGTAA, the sensor-assay potency score (higher = more potent) is -0.85.

Turning to TACAGTGTTACAGATCATCTGA, the sensor-assay potency score (higher = more potent) amounted to 0.728. The sequence TTCGATCGCTTGATCATGCTGG registered a sensor-assay potency score (higher = more potent) of 0.623. Still for that read-out and setting: the value for TAACTTATTCATCCTCTGCATT was -0.919. As to TTTATATCCATCTAAGTGCTTG, the sensor-assay potency score (higher = more potent) is -0.361. For TCTACATAACTCTTGCACCTGA, the sensor-assay potency score (higher = more potent) is -0.302. Same read-out and setting: to TTAGTGTTCAATGAACTCTAGT belongs -0.32; to TTGATCTTAGGCTACAATGTGC, -0.659. As to TTCTGTACTTAGTGTAACCTTT, the sensor-assay potency score (higher = more potent) was -0.287. Sequence TTTAGATGACAGATCATGCTGG had a sensor-assay potency score (higher = more potent) of 0.459. Regarding TAAACAAAAATTACTATCCTGC, the sensor-assay potency score (higher = more potent) is 0.0439.

Turning to TATCTTGATATAGTAAATCTAA, the sensor-assay potency score (higher = more potent) was -0.625. For the sequence TAGTAGTCCTATTTGAACCATA, the sensor-assay potency score (higher = more potent) was -0.845. The sequence TTGTCTTTCACTGACTTTGCTT displayed a sensor-assay potency score (higher = more potent) of -0.214. In the case of TTCTGTAATTGTAACTACCAAA, the sensor-assay potency score (higher = more potent) is -0.904.

In turn, TTGCAAAACACTACCCTCCTTC displayed a sensor-assay potency score (higher = more potent) of -0.0123.

Another assay addresses KLHL20. Described as above. The conditions noted are these: shRNA.
Sequence TCTCCTGTAAACATAGCTCGGA yielded a sensor-assay potency score (higher = more potent) of -0.114.

TAATTGAGGACGTCTTTCCTGA gave a sensor-assay potency score (higher = more potent) of 0.0524. TTGAAAATTATTGTGCATCTTG gave a sensor-assay potency score (higher = more potent) of -0.295.

Take TTTGTCTATGAATACAATGAGG: the sensor-assay potency score (higher = more potent) was -1.57. In turn, TATGTTGGGTGAACTTGTCTGC came in with a sensor-assay potency score (higher = more potent) of 0.299. Turning to TTGAACACTTGTTCTTCACTGC, the sensor-assay potency score (higher = more potent) was found to be 0.569. Take TTGTTCTTCACTGCGAACGTTT: the sensor-assay potency score (higher = more potent) is -0.688. TACATTTTGCATACCTACCTTT had a sensor-assay potency score (higher = more potent) of -0.113. Same read-out and setting: to TCATCTACCAAGTCTCTGCATT belongs -0.755; to TTGTTTGTATAAAAGAACCAAG, -1.24.

Sequence TTCTTCATCACTTTTGATGAGG yielded a sensor-assay potency score (higher = more potent) of -0.804. As to TACAGCATAGATCATGTCCTGA, the sensor-assay potency score (higher = more potent) came out at 0.298.

A further assay deals with KLHL24. The description is as above. The conditions noted are these: shRNA.
As for AAACTTTTCGCTTAGTTGCTGG, the sensor-assay potency score (higher = more potent) is -0.446. On to TATCTATGAATAGTCACACAGC, for which the sensor-assay potency score (higher = more potent) was -1.1.

TTGCCTTGGTCAGTCCACCGGC: the sensor-assay potency score (higher = more potent) is -0.546. Still for that read-out and setting: the value for TATCAGAACAAGTATTATCATC was -1.27; that for ATAACATCTGTGAATAAGCGGC was -0.459.
